Bioassay records from PubChem.
An excerpt weighted towards active compounds, which were near 2.4% of everything screened.
KAT2A inh = blocks human GCN5L2 histone acetyltransferase; Q92830; GCN5L2 HAT assay, ThioGlo1 CoA-SH fluorescence; Potency, µM (doses to about 58.9 µM), for inactives: top-dose activity change, negative = inhibition, hits mostly inhibitors; 390,000 tested, 0.21% active; AID 504327; note: % is set by controls: 0 for no effect and ±100 for the full control effect
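qHTS, 1536-well. 20nM enzyme, pH 7.5 HEPES/EDTA/Tween-20 buffer; 15 min compound preinc., RT. Start: 75uM H3(1-25), 70uM AcCoA, 50uM ThioGlo1. Read Ex340/Em540 at t=0 (autofluorescence flag) and t=20 min.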
POLB inh = blocks human DNA polymerase beta activity; Potency, µM (highest dose often 114 µM), without a hit: at the highest dose activity change, negative = inhibition, actives largely listed as inhibitors; 340,000 tested, 1.3% active; Pol beta primer extension/strand displacement, fluorescence kinetic; P06746; AID 485314; note: % is set by controls: 0 for no effect and ±100 for the full control effect
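Reaction started by 50 nM substrate onto compound-treated Pol beta (10 nM, 15 min preincubation, room temperature); plates read at 0 min and 10 min. Normalized concentration-effect data fitted by four-parameter Hill equation.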
POLH inh = DNA polymerase eta (human) inhibition; Q9Y253; recombinant Pol eta, fluorescent DNA replication assay; Potency, µM (highest dose often 114 µM), without a hit: at the top dose activity change, negative = inhibition, most hits filed as inhibitors; 390,000 tested, 1.2% active; AID 588591; note: % is set by controls: 0 for no effect and ±100 for the full control effect
Target sequence (Q9Y253 whole entry, looked up): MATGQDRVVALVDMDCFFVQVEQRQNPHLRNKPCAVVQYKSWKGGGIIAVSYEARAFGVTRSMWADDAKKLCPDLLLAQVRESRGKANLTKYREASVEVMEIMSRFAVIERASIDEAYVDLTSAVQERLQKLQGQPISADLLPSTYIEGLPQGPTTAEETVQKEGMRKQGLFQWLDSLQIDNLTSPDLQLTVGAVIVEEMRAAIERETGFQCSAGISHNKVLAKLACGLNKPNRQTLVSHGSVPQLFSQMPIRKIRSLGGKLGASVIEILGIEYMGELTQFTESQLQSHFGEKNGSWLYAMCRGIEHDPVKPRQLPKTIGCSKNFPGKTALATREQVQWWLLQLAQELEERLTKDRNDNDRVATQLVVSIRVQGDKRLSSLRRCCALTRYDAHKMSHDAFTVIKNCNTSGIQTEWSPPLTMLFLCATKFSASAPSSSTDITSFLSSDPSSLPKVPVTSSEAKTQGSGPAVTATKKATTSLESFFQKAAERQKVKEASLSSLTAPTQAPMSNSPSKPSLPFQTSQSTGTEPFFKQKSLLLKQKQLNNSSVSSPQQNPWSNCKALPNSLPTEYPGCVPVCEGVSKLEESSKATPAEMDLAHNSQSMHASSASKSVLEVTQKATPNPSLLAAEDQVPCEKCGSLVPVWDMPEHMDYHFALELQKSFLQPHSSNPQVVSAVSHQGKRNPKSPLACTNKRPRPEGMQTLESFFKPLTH
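Pol eta at 10 nM preincubated with compounds 15 min at room temperature; reaction started with fluorescent substrate (50 nM final) and read kinetically at 0 and 10 min.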
GLS inhibitor = glutaminase GLS (human) inhibition; O94925; GLS enzymatic activity, qHTS titration; Potency, µM (series often up to 45.5 µM), for the others: at the top dose activity change, negative = inhibition, hits mostly inhibitors; 410,000 tested, 0.21% active; note: % is set by controls: 0 for no effect and ±100 for the full control effect
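hKGA in 45 mM KH2PO4 pH 8.2, 0.02% Tween-20 with pin-transferred compounds; 1 mM L-glutamine (stock) plus glutamate oxidase/HRP/Amplex Red coupling added. Fluorescence read initially and after 30 min at RT.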
POLK inh = blocks human DNA polymerase kappa activity. Q9UBT6. purified Pol kappa, fluorescent DNA synthesis assay, 10 min. Potency, µM (series often up to 107 µM), for the others: top-dose activity, negative = inhibition, hits mostly inhibitors. 400,000 tested, 0.53% active. AID 588579; note: % is set by controls: 0 for no effect and ±100 for the full control effect
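10 nM Pol kappa was preincubated with compounds for 15 min at room temperature. Reaction started with 50 nM (final) substrate. Fluorescence read kinetically at 0 and 10 min.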
Pol iota inh = DNA polymerase iota (human) inhibition | Pol iota fluorescent replication assay, 10 min | Potency, µM (series often up to 115 µM), for inactives: at the top dose activity, negative = inhibition, hits mostly inhibitors | 390,000 tested, 1% active | AID 588590
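Pol iota at 10 nM preincubated 15 min with compounds at room temperature; reaction started with fluorescent substrate, 50 nM final. Fluorescence read kinetically at 0 and 10 min; buffer-only wells as negative control.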
Active calls of the source: *; ? = inconclusive; · = no result given; ! = not active in a repeat; [ ] = dose if it differs, or a comment. Calls come from the whole dose curve; as a rule, active = well fitted inhibition curve with a large enough effect; inconclusive = small, poorly fitted or top-dose-only effect, or another doubt; inactive = no such curve, though single readings can be large or run the other way. Potency is the fitted concentration of half-maximal effect.

SMILES	KAT2A inh	POLB inh	POLH inh	GLS inhibitor	POLK inh	Pol iota inh
CCO/C=C1\SC(=S)N(c2ccc(Cl)cc2)C1=O	1.6%	?	-9.2%	1.9%	-15.1%	25.1µM*
CCCCC/C(C=O)=C/c1ccccc1	-7.5%	·	·	-18.9%	-10.0%[60.1 µM]	·
CCc1ccc(CN2CCC(CO)(CC3CCCCO3)CC2)o1 (stereo unspecified)	17.8µM*	-1.4%	-10.8%	-11.1%	4.1%	2.1%
Nc1cc(Cl)ccc1N1C(=O)CCC1=O	1.1%	17.5%	-16.8%	-0.9%	-1.1%	3.4%
CSc1ccc(C(c2c(C)[nH][nH]c2=O)c2c(C)[nH][nH]c2=O)cc1	-5.9%	15.6%	-4.1%	12.2%	-11.7%	?
CC(=O)Nc1cccc(NC(=O)Nc2cccc3ccccc23)c1	-18.5%	50.1µM*	8.5%	10.5%	-3.3%	?
C=CCn1c(COc2ccc(F)cc2)nnc1SCC(=O)NC(=O)NCc1ccco1	-9.5%	25.1µM*	?	8.0%	?	50.1µM*
CC(=O)NC(Cc1ccc(O)cc1)C(=O)NCC(N)C(=O)c1ccccc1 (stereo unspecified)	·	·	·	·	0.0%	-10.4%
Cc1ccc2nc(NC(=O)c3ccco3)sc2c1	-28.2%	12.4%	-9.9%	-0.7%	-1.7%	-2.5%
COc1ccc(OC)c(NC(=O)c2cc3cc4ccc(C)cc4nc3s2)c1	-6.3%	-0.6%	-27.1%	-4.9%	-23.7%	20.8%
COc1cc(/C=C2/C(=N)N3C(SC)=NSC3=NC2=O)ccc1OC(=O)c1ccco1	-2.9%	2.9%	-7.1%	-17.4%	-14.9%	?
COc1cc2cc(C#N)c(SCC(=O)OC(C)C)nc2cc1OC	·	·	·	·	-7.0%	16.9%
Cc1cc(C)c2c(=O)[nH]c(SCC(=O)c3ccc(C)c(C)c3)nc2n1	-1.4%	17.8µM*	-11.3%	2.6%	-8.6%	81.9%
O=c1cc(CN2CCN(S(=O)(=O)c3ccc4c(c3)OCCO4)CC2)c2ccc(O)cc2o1	-7.4%	35.5µM*	?	-8.6%	?	35.5µM*
Cc1ccc(C)c(N(CC(=O)N/N=C/c2ccc(-c3ccc([N+](=O)[O-])cc3)o2)S(=O)(=O)c2ccccc2)c1	-6.6%	2.2%	-1.5%	1.2%	-8.8%	398.2%
O=C(O)c1cc(-c2ccco2)nc2ccc(Br)cc12	?	3.16µM*!	2.51µM*!	7.94µM*!	7.08µM*!	2.82µM*!
NS(=O)(=O)c1ccc(S(=O)(=O)N2CCN(c3nc(-c4ccccc4)nc4ccccc34)CC2)cc1	·	·	·	·	9.5%	-20.6%
COc1ccccc1NC(=O)C1=C(C)Nc2nc(CCCO)nn2C1c1cccc(O)c1 (stereo unspecified)	1.8%	-0.3%	-7.0%	0.0%	3.1%	10.1%
COc1ccc(CCC(C)N2CCC(Oc3ccc(C(=O)N4CCCC4)cc3)CC2)cc1 (stereo unspecified)	-4.5%	-3.3%	-13.3%	8.0%	-3.3%	89.1µM*
C=CC(=O)c1ccc(CCCCCC)cc1	-19.3%	·	·	·	-4.2%[60.1 µM]	·
COc1cccc(NC(=O)CSc2nnc(-c3ccco3)c(-c3ccco3)n2)c1	?	?	20µM*	38.0%	50.1µM*	?
CCn1c(SCC(=O)N/N=C/C=C\c2ccco2)nc2ccccc21	-2.9%	17.8µM*	?	-1.3%	-30.6%	?
CCC(NC(C)C)C(O)c1ccc(O)c(O)c1 (stereo unspecified)	-4.2%	22.2%	-6.6%	11.2%	8.4%[60.1 µM]	?
CSC1=NSC2=NC(=O)/C(=C/c3coc4ccc(O)cc4c3=O)C(=N)N12	-11.1%	25.1µM*	3.16µM*	-24.4%	39.8µM*	?
CCc1cccc2sc(N(CCCN3CCOCC3)C(=O)CS(=O)(=O)c3ccccc3)nc12	-8.6%	·	-26.8%	6.7%	-38.5%	89.1µM*
SMILES	KAT2A inh	POLB inh	POLH inh	GLS inhibitor	POLK inh	Pol iota inh
CCc1nc2ccc(C(=O)O)cc2nc1CC	0.5%	-24.0%	14.1µM*	-0.7%	-2.1%	-2.5%
COC(=O)c1ccc(-n2c(C)cc(C(=O)CCl)c2C)cc1	-10.0%	-10.8%	?	-0.6%	-5.1%	12.6µM*
O=C(OCC1OC(OC(=O)c2cc(O)c(O)c(OC(=O)c3cc(O)c(O)c(O)c3)c2)[C@@H](OC(=O)c2cc(O)c(O)c(OC(=O)c3cc(O)c(O)c(O)c3)c2)C(OC(=O)c2cc(O)c(O)c(OC(=O)c3cc(O)c(O)c(O)c3)c2)C1OC(=O)c1cc(O)c(O)c(OC(=O)c2cc(O)c(O)c(O)c2)c1)c1cc(O)c(O)c(OC(=O)c2cc(O)c(O)c(O)c2)c1 (stereo partly specified)	3.55µM*	·	·	27.9%	0.006µM*	·
COc1cc(NC(=O)c2ccc([N+](=O)[O-])o2)ccc1NC(=O)c1ccco1	-19.6%	0.355µM*	3.6%	-0.8%	1.2%	-3.2%
COc1ccc(NS(=O)(=O)c2ccc(OC)c(N(C)S(=O)(=O)c3ccc(Cl)cc3)c2)cc1	-4.8%	-16.7%	-19.7%	11.5%	-14.3%	89.1µM*
O=C(Cc1ccccc1)Nc1ccc2oc(-c3ccncc3)nc2c1	-16.3%	22.4µM*	?	-2.4%	-10.3%	?
COc1ccc(/C=C/C(=O)c2ccc([N+](=O)[O-])o2)cc1OC	-2.9%	·	?	-13.3%	5.2%	8.91µM*
COc1ccc(C(=O)Nc2nc3c(s2)Cc2cc(OC)ccc2-3)cc1	-2.8%	86.8%	?	7.9%	-10.1%	?
O=C(c1ccco1)N1CCN(C(=O)c2ccc(-c3ccc([N+](=O)[O-])cc3)o2)CC1	?	·	22.4µM*	-2.9%	28.2µM*	17.8µM*
O=C(Cc1cccc2ccccc12)NN1C(=O)CSC1=S	-2.0%	0.5%	-16.3%	-23.1%	-15.4%	?
O=C(O)c1ccc2nc3c(nc2c1)-c1ccccc1C3=O	-2.7%	-2.7%	22.4µM*	15.6%	-17.5%	111.3%
COc1cc2nc(N3CCCN(C)CC3)nc(NC3CCN(C)C3)c2cc1OC (stereo unspecified)	·	·	·	·	-31.2%	-9.0%
Cc1ccc(S(=O)(=O)N2CCN(c3nc(-c4cncs4)nc4ccccc34)CC2)cc1	·	·	·	·	-0.9%	-2.4%
CCC(=O)CC	-5.3%	·	·	·	-4.6%[60.1 µM]	·
Cc1ccc(C(=O)n2nc(C)c(S(=O)(=O)N3CCOCC3)c2C)cc1C	-4.2%	28.7%	0.9%	1.5%	-17.7%[60.1 µM]	-2.5%
COc1ccc(-c2cc3nc(C)cc(-c4ccc(OC)cc4)n3n2)cc1	-29.3%	10.6%	-16.1%	-1.5%	-7.9%	0.0%
O=C(c1cccs1)N1CCN(Cc2cccnc2)CC1	-1.6%	25.8%	22.4µM*	?	-12.4%	0.1%
CCc1nc(Nc2ccc(O)cc2)c2oc3ccccc3c2n1	-4.1%	0.8%	-13.2%	4.47µM*	-8.0%	?
Cc1cc(C)c2nc(N3CCCN(C(=O)c4ccco4)CC3)c(C#N)cc2c1	-12.5%	39.8µM*	?	·	-20.2%	-10.5%
Cc1cccc(Cn2cnc3c(cnn3C(C)(C)C)c2=O)c1F	·	·	·	·	1.9%	-0.2%
O=C1C=CC2=C3c4cc(O)c(O)cc4C[C@]3(O)COC2=C1	-5.4%	·	·	·	7.08µM*	·
CCCN(CCC)CCNC(=O)c1cc2c(-c3ccc(Cl)cc3)nn(C)c2s1	5.5%	25.1µM*	-3.2%	2.8%	3.6%	3.8%
Oc1ccc(N=Cc2ccc(O)c(O)c2)cc1	-10.7%	?	3.16µM*	?	44.7µM*	12.6µM*
Cc1ccc(CNC(=O)Cc2c(C(=O)O)c(C)cn2C)cc1	13.4%	-21.1%	-24.0%	-0.3%	0.5%[60.1 µM]	6.9%
